CHO-K1 Ca antag: M1 antagonist counterscreen hit in parental CHO-K1 cells; ATP-induced calcium, Fluo-8 fluorescence; inhibition, % at 3 µM; actives 0.6% (n = 360,000); AID 602250;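 active = inhibition above a per-plate cutoff, the plate's mean sample inhibition plus 3 SD, cut at about 24% in these data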;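 note: 0% = DMSO plus EC80 ATP and 100% = DMSO alone without ATP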
M1 antag: human CHRM1 antagonism | actives 1.3% (n = 360,000) | P11229 | CHO-K1 hM1, Fluo-8 calcium fluorescence, ACh EC80 antagonist | inhibition, % at 3 µM;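 active = percent inhibition above its own plate's cutoff, namely the mean of that plate's compound wells plus 3 SD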;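 note: peak over basal fluorescence ratio during 140 s after agonist addition; 0% = ACh EC80 plus DMSO and 100% = DMSO alone without agonist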
Target sequence (P11229 whole entry, looked up): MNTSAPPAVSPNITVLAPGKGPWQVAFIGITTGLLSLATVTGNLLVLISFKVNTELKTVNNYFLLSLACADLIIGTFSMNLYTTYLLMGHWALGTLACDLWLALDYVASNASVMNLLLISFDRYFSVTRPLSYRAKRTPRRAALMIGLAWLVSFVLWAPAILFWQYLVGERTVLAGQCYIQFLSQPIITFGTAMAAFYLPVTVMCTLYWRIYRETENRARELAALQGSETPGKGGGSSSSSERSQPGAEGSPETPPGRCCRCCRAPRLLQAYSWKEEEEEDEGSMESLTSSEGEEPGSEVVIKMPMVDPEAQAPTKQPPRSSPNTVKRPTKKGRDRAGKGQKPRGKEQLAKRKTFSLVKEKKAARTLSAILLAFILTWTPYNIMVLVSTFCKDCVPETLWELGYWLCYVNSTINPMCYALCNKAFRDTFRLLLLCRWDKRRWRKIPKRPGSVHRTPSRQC
M1 PAM parental: counter-screen for M1 PAMs: effect in parental CHO-K1 cells; ATP EC20, Fluo-8 calcium fluorescence; 0% at ATP EC20, 100% at ATP max; activation, % at 3 µM; actives 0.02% (n = 360,000); AID 602247;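 active = activation above the run cutoff, the mean activation of all test compounds plus 3 SD, cut at about 40% in these data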;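 note: peak over basal fluorescence ratio in a 140 s read after ATP addition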
M1 ag parental: counter-screen for M1 agonists: effect in parental CHO-K1 cells; Fluo-8 calcium fluorescence; scaled to maximal ATP response, vehicle zero; activation, % at 3 µM; actives 0.48% (n = 360,000); AID 602248; in the data active = activation above about 15%;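 note: untransfected CHO-K1 host cells lacking M1 receptor as counterscreen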
CHRM1 agonist: activates human CHRM1 receptor | activation, % at 3 µM | P11229 | AID 588814 | actives 0.33% (n = 360,000) | CHO-K1 hM1, Fluo-8 calcium fluorescence, agonist mode; 0% DMSO, 100% acetylcholine EC100;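 active = activation above the run's mean compound activation plus 3 SD, cut at about 16% in these data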;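 note: peak over basal fluorescence ratio within a 140 s kinetic read after compound addition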
M1 PAM: potentiates human M1 receptor response to acetylcholine; P11229; CHO-K1 hM1, Fluo-8 calcium fluorescence, ACh EC20; 0% = ACh EC20, 100% = maximal ACh; actives 0.088% (n = 360,000); activation, % at 3 µM; in the data active = activation above about 19%, passing the limit was not always enough
An asterisk follows results filed as active; ! = a repeat was not active. Shown are actives, neighbours in structure and some others; about 2.4% of the full set was active somewhere.

SMILES	CHO-K1 Ca antag	M1 antag	M1 PAM parental	M1 ag parental	CHRM1 agonist	M1 PAM
CCCc1ncc(C(=O)c2ccc(OC)cc2)n1C	6	1	15	19*	-4	2
Cc1ccccc1N1CC(C(=O)Nc2ccncc2)CC1=O (stereo not drawn)	5	2	14	2	-2	0
CN1CCN(c2ccc(S(=O)(=O)N3CCCCC3)cc2NC(=O)COc2ccc([N+](=O)[O-])cc2)CC1	20	32*	-22	0	-4	-13
Cc1ccccc1S(=O)(=O)Cc1ccc(C(=O)NCCN(Cc2ccccc2)C(C)C)o1	-11	33	2	1	-5	-15
O=C(CCN=C1NS(=O)(=O)c2ccccc21)Nc1ccc(Cl)cc1F	-20	-12	24	0	-4	7
Cc1cc(C)nc(-n2nc(C)cc2NC(=O)CN2CCC(C)CC2)n1	0	-13	6	0	-7	20*
O=C(Nc1ccc2c(c1)[C@H]1C[C@@H](CC(=O)N3CCOCC3)O[C@@H](CO)[C@H]1O2)C1CCOCC1	1	17	-8	0	-4	-7
CC(/C=N/n1cnnc1)=C\c1ccccc1	-3	-13	18	2	9	8
COCCN(C(=O)COC(=O)CCC1CCCC1)c1c(N)n(Cc2ccccc2)c(=O)[nH]c1=O	1	-12	6	0	-1	14
CCc1nn(CC(=O)NCCCN(C)C2CCCCC2)c(=O)c2cc3occc3n12	-11	5	8	0	-13	-5
COc1ccc(CNC(=O)COc2ccc(S(=O)(=O)N3CCOCC3)cc2)cc1	-1	0	-10	1	-2	0
Cc1ccc(OCC(=O)Nc2ccc3c(c2)nc(CCN2CCN(c4ccccn4)CC2)n3C)cc1	2	62*	8	7	-1	-28
O=S(=O)(NC1=NCCCCC1)c1ccc(F)cc1	-4	-1	7	1	-3	7
O=C(NCCN1CCN(c2ccccc2)CC1)Nc1ccc(Cl)cc1	-17	-3	3	16*	-1	2
Cc1nc2ccccc2c2oc(C(=O)Nc3ccc(C(C)C)cc3)cc12	25*	10	-12	0	-4	1
COc1ccc(C2CC(c3cccs3)=NN2C(=O)CCCC(=O)O)cc1OC (stereo not drawn)	-3	-14	9	1	-3	9
Cc1ccc(NC(=O)CN(C)C(=O)c2cccc(S(=O)(=O)NCc3ccco3)c2)cc1	-13	-9	12	0	-4	7
COc1ccc(C(=O)C2CCCN(Cc3nc4ccccc4nc3C)C2)cc1OC (stereo not drawn)	-11	2	0	0	-7	0
CC(C)[C@H](NC(=O)c1cc2cc(Cl)ccc2n1C)C(=O)N[C@@H](C(=O)O)c1ccccc1	-10	-9	14	1	-3	13
COc1ccc(N(C)S(=O)(=O)c2cccc(C(=O)OCC(=O)c3c(N)n(C)c(=O)n(C)c3=O)c2)cc1	8	42*	-16	21*	6	-23
Cc1cc(F)ccc1NCc1ccc([N+](=O)[O-])cc1	-9	8	2	21*	-15	-4
O=C(CSc1nc2c(c(=O)[nH]1)CCC2)Nc1cccc(Cl)c1	-1	-12	9	0	17*	15
O=C(c1cccc(C(F)(F)F)c1)C1CCCN(Cc2ccc(OCCO)cc2)C1 (stereo not drawn)	7	66*	0	23*	-14	-32
Cc1cccnc1CCNCc1c(C(=O)N2C[C@@H](C)O[C@@H](C)C2)nc2ccc(Cl)cn12	5	-9	11	0	-2	17
Cc1c(C(=O)NCc2ccc3c(c2)OCCO3)sc(=O)n1Cc1cccc(C(F)(F)F)c1	10	7	-7	1	-3	3
SMILES	CHO-K1 Ca antag	M1 antag	M1 PAM parental	M1 ag parental	CHRM1 agonist	M1 PAM
CC(=O)Nc1ccc(NC(=O)Cn2cnc3c(nnn3Cc3ccc(F)cc3)c2=O)cc1	-4	-2	15	1	16*	1
c1cc(-c2n[nH]c(-c3ccncc3)n2)ccn1	-1	-15	3	20*	8	14
Cc1ccc(NS(=O)(=O)c2c(C)[nH]c(C)c2C(=O)N2CCCCC2)cc1Cl	-13	-4	14	1	-1	5
Nc1nonc1-n1nnc(C(=O)N/N=C/c2ccco2)c1-c1ccccc1	-16	-6	13	2	22*	15
CCN(CC)c1ccc(/C=C(/C#N)c2nc3ccccc3[nH]2)c(OC(C)C)c1	9	64*	0	13	55*	-41
COc1ccc(C(C(=O)OC(C)CN(C)C)c2ccccc2)cc1 (stereo not drawn)	-16	32*	9	0	-6	-19
CN(c1ccccc1)S(=O)(=O)c1cccc(NC(=O)COc2cccc([N+](=O)[O-])c2)c1	-11	13	-5	7	-3	-10
O=C(NCc1ccco1)C(=O)NCC1OCCN1S(=O)(=O)c1cc(F)ccc1F (stereo not drawn)	-11	-2	0	1	16*	1
CC(CCN1C(N(C)C)=NC[C@@H]1C)c1ccccc1 (stereo partly drawn)	10	31*	-14	0	-14	-23
Clc1ncnc2scc(-c3ccc(Br)cc3)c12	-8	-6	5	0	-10	-2
C/C(=N/NC(=O)c1cccs1)c1ccc(N2CCOCC2)cc1	25*	21	-6	0	-2	-12
Cc1ccc(CN2CCC(c3cc(-c4ccc(Cl)cc4)n[nH]3)CC2)cc1	4	6	-6	16*	-3	-4
CCC(C(=O)NC1CCCCC1)n1c(SCc2cccc(F)c2)nc2ccncc21 (stereo not drawn)	-9	45*	15	2	-11	-30
CCN(CC)CCNC(=O)c1ccc(NC(=O)c2cccc(S(=O)(=O)N3CCCCCC3)c2)cc1	-9	101*	10	0	-8	-30
COC(=O)c1ccc(S(=O)(=O)NCCc2ccccc2OC)n1C	3	-5	4	18*	-2	3
CCOC(=O)c1cnc2c(C(=O)OC)cccc2c1NCCN1CCOCC1	-14	-4	12	0	-11	13
